A selection: hits, their analogues and other compounds. The true share with any hit is near 14%.
4MU fluor: 4-MU region autofluorescence; 59,000 tested, 11% active; compound autofluorescence, 340/450 nm, 4-MU equivalents; stronger effect = higher value; max dye-equivalent concentration, M; in the data active = max dye-equivalent concentration above about 10 nM; inconclusive = mostly about 1.1 nM to 9.6 nM
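Intrinsic fluorescence at 340/450 nm (ex/em) was read after 15 min at room temperature in pH 8.0, 100 mM Tris. Each compound concentration expressed as 4-MU-equivalent concentration from a six-point 4-MU standard series on each plate.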
AID923: qHTS Assay for Allosteric/Competitive Inhibitors of Caspase-1: Spectroscopic Profiling in AFC Spectral Region; compound fluorescence, AFC spectral region (405/520 nm); Potency, µM (titrated, usually from 57.5 µM), hits mostly activators; AID 923, 2007; 75,000 tested, 1.1% active
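Titrations up to 57 uM read every 20 sec for 3 min (405/520 nm) with 50 nM caspase 1 and 5 uM Ac-WEHD-AFC, pH 7.5 HEPES buffer. Fluorescence-vs-time intercept gave baseline, scaled against on-plate AFC standard.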
A350 autofl: compounds fluorescent in Alexa 350 spectral region; max dye-equivalent concentration, M; Compound autofluorescence, 340/450 nm, Alexa 350 dye-equivalents; stronger effect = higher value; 59,000 tested, 11% active; AID 590; in the data active = max dye-equivalent concentration above about 10 nM; inconclusive = mostly about 1.1 nM to 9.6 nM
HSD17B inh: inhibitors of human HSD17B10 dehydrogenase; Potency, µM (doses to about 57.1 µM), most hits filed as inhibitors; recombinant HSD17B10, NADH fluorescence kinetic; Q99714; 75,000 tested, 7.6% active;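 also: the protocol describes HADH2 (HSD17B10) and not the HSD17B4 of the title; nearly all actives have a fitted effect of over 70% in size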
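Activity followed as NADH fluorescence increase (ex 360, em 450 nm) every 30 seconds for 4 min, using final 90 uM beta-hydroxybutyryl CoA and 1 mM NAD+. Recombinant His-tagged enzyme, 20 nM, pH 9.0 Tris buffer, 15 min compound preincubation.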
HADH2 inhib: inhibitors of human HADH2 dehydrogenase | AID 886 | Potency, µM (highest dose often 57.1 µM), actives largely listed as inhibitors | recombinant HADH2, NADH fluorescence, beta-hydroxybutyryl-CoA | 73,000 tested, 3.4% active; also: nearly all actives have a fitted effect of over 60% in size
Target sequence (Q99714 whole entry, looked up, one chain of several): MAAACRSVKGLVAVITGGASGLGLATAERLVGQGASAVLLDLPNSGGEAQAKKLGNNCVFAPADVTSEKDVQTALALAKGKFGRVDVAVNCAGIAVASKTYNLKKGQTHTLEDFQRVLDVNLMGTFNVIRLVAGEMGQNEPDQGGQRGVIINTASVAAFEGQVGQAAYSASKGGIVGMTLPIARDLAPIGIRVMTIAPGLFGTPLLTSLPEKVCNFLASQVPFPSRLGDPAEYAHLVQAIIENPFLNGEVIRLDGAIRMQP
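His-tagged recombinant enzyme from E. coli, 20 nM, preincubated 15 min RT with compound; reaction started with 1 mM NAD+ and 90 uM beta-hydroxybutyryl-CoA in 100 mM Tris-HCl pH 9.0. NADH fluorescence (ex 360/em 450) read over 4 min; last-minus-first difference.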
CRE-bla Fsk: CRE-bla signaling modulation under forskolin stimulation; 71,000 tested, 2.5% active; CHO CRE-bla reporter (cAMP response element driving beta-lactamase), forskolin EC10, beta-lactamase ratio; Potency, µM (doses to about 38.2 µM), actives largely listed as activators; active = well fitted activation curve with a large enough effect in the signal ratio, with a control signal flat, not every such curve was filed as active; inconclusive = small, poorly fitted or top-dose-only effect, or effect the other way, or a change in a side signal; the % refers to the signal ratio
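Modulation of forskolin signalling: compounds in titration series added with EC10 NKH 477 to CHO cells carrying a CRE-driven beta-lactamase reporter, 3 h, 37C. CCF4 FRET ratio (460/530 nm, ex 405 nm) gives %activity and AC50.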
Each line names hits and unclear results; the compound was inactive in the other large screens; ! = not active in a repeat. Unless noted, calls follow the shape of the dose curve; as a rule, active = well fitted curve in the direction sought with a large enough effect; inconclusive = small, poorly fitted or top-dose-only effect, or another doubt; inactive = no such curve, though single readings can be large; an effect the other way counts as inactive or inconclusive.

O=C(Nc1ccccc1)c1ccccc1O	HSD17B inh inconclusive (no result: 4MU fluor, A350 autofl)
Nc1nc2c(c(=O)[nH]1)N=C(CNc1ccc(C(=O)NC(CCC(=O)O)C(=O)O)cc1)CN2 (stereo not drawn)	HSD17B inh 32µM (no result: 4MU fluor, A350 autofl, HADH2 inhib, CRE-bla Fsk)
CCOC(=O)OCC1OC(CCc2ccccc2)CCC1Oc1ccc(OC)cc1 (stereo not drawn)	none (no result: 4MU fluor, A350 autofl, CRE-bla Fsk)
O=C(CN1C(=O)COc2ccccc21)N1CCc2ccccc21	4MU fluor 3.1e-08M, A350 autofl 3.4e-08M
Cc1noc(C)c1-c1cc(NCc2ccccc2)ncn1	none
CN(C)c1ccc(-c2nc(N(C)C)c3ccccc3n2)cc1	none
Cc1cc(-n2c(C)cc(C(=O)CN3C(=O)NC4(CCCCCC4)C3=O)c2C)no1	4MU fluor inconclusive, A350 autofl inconclusive, HSD17B inh 32µM
COc1cc(C(=O)N(Cc2cc3ccccc3[nH]c2=O)CC2CCCO2)cc(OC)c1OC (stereo not drawn)	none
CCOC(=O)C1=C(N)Oc2ccc(Br)cc2[C@@H]1[C@@H](C#N)C(=O)OCC	HSD17B inh inconclusive (no result: 4MU fluor, A350 autofl)
COc1ccc(CNC(=O)C2CCCN2C(=O)NC2CCCCC2)cc1 (stereo not drawn)	4MU fluor 5e-07M, A350 autofl 4e-07M
COC(=O)[C@@]1(Cc2ccc(OC)cc2)[C@H]2c3cc(C(=O)N(C)C)n(Cc4ccc(Cl)c(C(F)(F)F)c4)c3C[C@H]2CN1C(=O)c1ccccc1	CRE-bla Fsk inconclusive (no result: 4MU fluor, A350 autofl)
Cc1ccc2oc(NC(=O)N3CCOCC3)cc(=O)c2c1	4MU fluor inconclusive, A350 autofl inconclusive, CRE-bla Fsk 0.316µM
CN(C)C(=O)c1ccc(-c2nc(N3CCOCC3)c3ccccc3n2)cc1	4MU fluor 3.3e-08M, A350 autofl 3.7e-08M, HSD17B inh inconclusive, CRE-bla Fsk 10µM
O=C(c1ccncc1)N1CCC2(CC1)CN(c1ccncc1)C2	HADH2 inhib inconclusive
CCc1nc(SCC(=O)N2CCN(c3ccccc3)CC2)c2c(=O)n(C)c(=O)n(C)c2n1	HSD17B inh 25µM (no result: 4MU fluor, A350 autofl)
CCOC(=O)c1cc2c(N)c(C(=O)c3cc(C#N)c(SC)nc3C)sc2nc1C	4MU fluor inconclusive, A350 autofl 1.5e-08M, CRE-bla Fsk inconclusive
CCCCC(=O)Nc1cccc(NC(=O)c2ccc(Br)o2)c1	none
CCOC(=O)c1sc(NC(=O)C(CC)Sc2nnc3c4ccccc4n(CC)c3n2)nc1C (stereo not drawn)	4MU fluor 3.6e-08M, A350 autofl 3.4e-08M, CRE-bla Fsk inconclusive
COc1ccccc1-c1nc(C#N)c(N2CCC(Cc3ccccc3)CC2)o1	4MU fluor 1.6e-07M, A350 autofl 1e-07M, HSD17B inh 32µM, HADH2 inhib inconclusive, CRE-bla Fsk inconclusive
CCOC(=O)Cn1nnnc1C(CC)N(Cc1cccs1)Cc1cc2ccc(OC)cc2[nH]c1=O (stereo not drawn)	CRE-bla Fsk inconclusive
Cc1ccccc1NC(=O)c1ccccc1O	4MU fluor 1.4e-08M, A350 autofl 1.4e-08M, HSD17B inh 25µM, HADH2 inhib inconclusive
CC1(C)Cc2ccccc2-c2nc(NCCO)n(-c3ccccc3)c(=O)c21	HSD17B inh 25µM, HADH2 inhib 5µM, CRE-bla Fsk inconclusive (no result: 4MU fluor, A350 autofl)
Cn1c(=O)c2c(SCC(=O)N3CCC(Cc4ccccc4)CC3)nc(C3CC3)nc2n(C)c1=O	none (no result: 4MU fluor, A350 autofl)
CNC(=O)C1=NCCCc2cc(OC)c(OC)cc21	4MU fluor 2.7e-06M, A350 autofl 2.3e-06M, HADH2 inhib inconclusive
COc1ccc2[nH]c(=O)c(CN(Cc3cccs3)Cc3nnnn3C(C)(C)C)cc2c1	4MU fluor 4.6e-08M, A350 autofl 4.6e-08M, HSD17B inh inconclusive, CRE-bla Fsk inconclusive
COc1ccccc1-c1ccc2ncnc(NC3CC3)c2c1	CRE-bla Fsk inconclusive
CCOc1ccc(NCC2CCOC(C)(C)C2)cc1 (stereo not drawn)	CRE-bla Fsk 3.16µM
CCOC(=O)c1sc(NC(=O)CSc2nnc3c4ccccc4n(CC)c3n2)nc1C	HSD17B inh inconclusive, HADH2 inhib inconclusive (no result: 4MU fluor, A350 autofl)
O=C(Nc1cc(=O)c2ccccc2o1)N1CCOCC1	HSD17B inh inconclusive, CRE-bla Fsk inconclusive (no result: 4MU fluor, A350 autofl)
O=C(c1cnccn1)N1CCC2(CC1)CN(Cc1nccs1)C2	none
O=CN(Cc1ccco1)C1(C(=O)NC2CCCCC2)CCCCC1	4MU fluor 1.7e-08M, A350 autofl 1.9e-08M, CRE-bla Fsk inconclusive
O=c1[nH]c(CN2CCN(CCO)CC2)nc2ccccc12	4MU fluor inconclusive, A350 autofl inconclusive
N#C/C(C(=O)NCc1ccco1)=C1/SC=C(c2ccccc2)N1c1ccccc1	HSD17B inh 31.6µM, HADH2 inhib inconclusive (no result: 4MU fluor, A350 autofl)
CCOC(=O)c1cn(-c2ccccc2)nc1-c1cccnc1	none (no result: 4MU fluor, A350 autofl, CRE-bla Fsk)
O=C(O[C@@H]1Cc2c(O)cc(O)cc2OC1c1ccc(O)c(O)c1)c1cc(O)c(O)c(O)c1 (stereo partly drawn)	HSD17B inh 13µM (no result: 4MU fluor, A350 autofl, HADH2 inhib, CRE-bla Fsk)
Cc1ccc(NC(=O)Cn2cnc3c(=O)n(C)c(=O)n(C)c32)c(C)c1	4MU fluor 1.9e-07M, A350 autofl 2.1e-07M, HADH2 inhib inconclusive
CCOc1cccc(C=Nc2cc(C)cc(C)c2O)c1O	HSD17B inh 4µM, HADH2 inhib inconclusive, CRE-bla Fsk inconclusive (no result: 4MU fluor, A350 autofl)
Cc1ccc2c(C(=O)CN3CCN(C4CCCCC4)CC3)c(C)[nH]c2c1	4MU fluor 1.2e-07M, A350 autofl 4.4e-08M, CRE-bla Fsk inconclusive
Cc1cc(=O)n2nc(-c3ccccc3)sc2c1C#N	4MU fluor 2.9e-08M, A350 autofl 4.2e-08M, HSD17B inh 13µM
Fc1ccc(Nc2nc(N3CCOCC3)c3ccccc3n2)cc1	4MU fluor inconclusive, A350 autofl 1.1e-08M, CRE-bla Fsk inconclusive
CCOC(=O)c1cc(C#N)c(N)nc1C	HSD17B inh 32µM, CRE-bla Fsk 10µM
Nc1nc2ncc(=O)[nH]c2c(=O)[nH]1	HSD17B inh 25µM (no result: 4MU fluor, A350 autofl, HADH2 inhib, CRE-bla Fsk)
Cc1noc(C)c1C(=O)N1CCC2(CCCN(c3ccccc3)C2)CC1	none
CCCC[C@@H]1C[C@H]1C(NC(=O)c1cccs1)c1ccc(C(F)(F)F)cc1 (stereo partly drawn)	none (no result: 4MU fluor, A350 autofl)
CCn1c(SC/C=C/c2ccccc2)nnc1-c1cccs1	4MU fluor inconclusive, A350 autofl inconclusive, HSD17B inh 25µM, HADH2 inhib inconclusive, CRE-bla Fsk inconclusive
Oc1cc(O)c2c(c1)O[C@H](c1ccc(O)c(O)c1)[C@H](O)C2	4MU fluor 1.3e-08M!, A350 autofl 1.4e-08M!, HADH2 inhib inconclusive
CCOc1ccccc1N1CC(O)=C(c2nc3ccccc3s2)C1=N	HSD17B inh inconclusive, HADH2 inhib inconclusive
COc1cc2c(cc1OC)CN(CC(=O)NC(=O)NCc1ccco1)CC2	4MU fluor 4.9e-08M, A350 autofl 7e-08M, CRE-bla Fsk inconclusive
Nc1c(C(=O)CCC(=O)O)oc2ccc(Cl)cc12	HSD17B inh inconclusive, HADH2 inhib inconclusive (no result: 4MU fluor, A350 autofl)
CC(=O)NCCNc1nc(-c2ccc(C(=O)N(C)C)cc2)nc2ccccc12	CRE-bla Fsk inconclusive

High-throughput results as filed in PubChem.
